The text below walks through data of PubChem BioAssay (EPA / NIEHS).

As usually defined, the AC50 is the concentration giving half of the maximal activity seen.

Records with an inconclusive call do not appear. Some compounds were tested as several samples or in several runs, with calls that do not always agree. The source made the active and inactive calls. How the source made its calls: active means hit-call score of the fitted dose curve at least 0.9, where 1 is the maximum; inconclusive means response in the unintended direction; inactive means score below 0.9.

The nature of experiment [1]: TOX21_p53_BLA_p3_viability: Viability Assessment in the Tox21 HCT-116 p53 Agonism Beta-lactamase Assay, Phase 3 (AID 2283593).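 Further: cells exposed to compound for 16 h before reading.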 A digest of the protocol:
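HCT-116 cells (4000/well) rested 5 h at 37C, then got DMSO compounds by pin tool (217-fold dilution) for 16 h at 37C, 5% CO2. After the bla read, CellTiter-Glo was added and luminescence read at 30 min, room temperature.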

For experiment [2], the target named is Cellular tumor antigen p53 (Homo sapiens) (UniProt P04637). In words: TOX21_p53_BLA_p3_ratio: Tox21 HCT-116 p53 Agonism Beta-lactamase Assay, Ratio, Phase 3 (AID 2283596). A digest of the protocol: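 Cells were seeded at 4000/well, rested 5 h at 37C, then dosed with DMSO compound solutions (217-fold dilution) for 16 h. CCF4-AM substrate was loaded for 2 h at room temperature, and the 460/530 nm emission ratio was fitted for gain of signal versus DMSO.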

The nature of experiment [3]: TOX21_p53_BLA_p4_viability: Viability Assessment in the Tox21 HCT-116 p53 Agonism Beta-lactamase Assay, Phase 4 (AID 2283597).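 Further: hits lower the luminescence signal meaning cytotoxicity.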 A digest of the protocol: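 Readout: ATP luminescence (CellTiter-Glo), measured 30 min after reagent addition at RT. The reagent followed a 2 h CCF4-AM incubation, and the cells had been exposed to compound for 16 h at 37C.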
Experiment [4] addresses Cellular tumor antigen p53 (Homo sapiens) (UniProt P04637). In words: TOX21_p53_BLA_p5_ratio: Tox21 HCT-116 p53 Agonism Beta-lactamase Assay, Ratio, Phase 5 (AID 2283599). A digest of the protocol: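 HCT-116 cells carrying a p53-inducible beta-lactamase reporter were seeded at 4000 cells/well and dosed after 5 h with compound in DMSO (217-fold dilution). After 16 h at 37C, CCF4-AM substrate was added for 2 h, and the 460/530 nm emission ratio was scored as gain-of-signal versus DMSO.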

Experiment [5] in a line: TOX21_p53_BLA_p5_viability: Viability Assessment in the Tox21 HCT-116 p53 Agonism Beta-lactamase Assay, Phase 5 (AID 2283600). The gist of the method:
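Workflow: seed 4000 cells per well, wait 5 h, add compounds (DMSO, 217-fold dilution), incubate 16 h, load CCF4-AM 2 h, add CellTiter-Glo, read luminescence after 30 min.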

Experiment [6] has as its target Cellular tumor antigen p53 (Homo sapiens) (UniProt P04637). In words: TOX21_p53_BLA_p4_ratio: Tox21 HCT-116 p53 Agonism Beta-lactamase Assay, Ratio, Phase 4 (AID 2283601). The gist of the method:
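HCT116 cells carrying an inducible beta-lactamase reporter were plated at 4000 cells/well, rested 5 h, then exposed to compounds in DMSO (217-fold dilution) for 16 h at 37C. CCF4-AM substrate was loaded 2 h at room temperature; 460/530 nm emission ratio scored gain-of-signal versus DMSO.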

Experiment [7] in a line: Tanguay_ZF_120hpf_YSE_legacy: (Legacy) Oregon State University Tanguay Lab 120 Hour Post-fertilization zebrafish Assay for Yolk Sac Edema (AID 2283634). A digest of the protocol: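 Dechorionate (pronase, 4 hpf) → place one 6 hpf embryo per well → static compound exposure, sealed and foil-covered, 28C, to 120 hpf → record yolk sac edema as present or absent. Final DMSO 0.64%.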

A short description of experiment [8]: Tanguay_ZF_120hpf_AXIS_legacy: (Legacy) Oregon State University Tanguay Lab 120 Hour Post-fertilization zebrafish Assay for Body Axis Malformation (AID 2283635). A digest of the protocol:
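Chorion is removed with pronase at 4 hpf, then single 6 hpf embryos are dosed (final DMSO 0.64%) and held statically at 28C in sealed, foil-covered plates. At 120 hpf body axis malformation is recorded as present or absent.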

Experiment [9] can be described thus: Tanguay_ZF_120hpf_EYE_legacy: (Legacy) Oregon State University Tanguay Lab 120 Hour Post-fertilization zebrafish Assay for Eye Malformation (AID 2283636). A digest of the protocol:
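Static waterborne exposure of dechorionated zebrafish embryos (strain Tropical 5D), 6 to 120 hpf, sealed plates at 28C, 0.64% DMSO vehicle. Eye malformation is scored as a binary endpoint, with gain of signal analysed relative to DMSO.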

Experiment [10] in a line: Tanguay_ZF_120hpf_SNOU_legacy: (Legacy) Oregon State University Tanguay Lab 120 Hour Post-fertilization zebrafish Assay for Snout Malformation (AID 2283637). A digest of the protocol: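 Dechorionated zebrafish, individually housed from 6 hpf in covered, sealed wells at 28C with 0.64% DMSO vehicle, were examined at 120 hpf for snout malformation. Responses were binary and analysed positive-direction relative to DMSO.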

A short description of experiment [11]: Tanguay_ZF_120hpf_JAW_legacy: (Legacy) Oregon State University Tanguay Lab 120 Hour Post-fertilization zebrafish Assay for Jaw Malformation (AID 2283638).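 On AC50: active means more embryos with jaw malformation than DMSO controls.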 A digest of the protocol:
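Steps: dechorionate 4 hpf embryos (pronase); plate 1/well at 6 hpf; add test chemical, 0.64% DMSO final; seal, cover, hold at 28C statically to 120 hpf; score jaw defect presence/absence microscopically. Dead embryos not scored.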

The nature of experiment [12]: Tanguay_ZF_120hpf_OTIC_legacy: (Legacy) Oregon State University Tanguay Lab 120 Hour Post-fertilization zebrafish Assay for Otic Vesicle Malformation (AID 2283639). The gist of the method: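 Brightfield scoring at 120 hpf, binary present/absent; DMSO negative control, 5uM trimethyltin chloride positive control. Static exposure at 28C, final DMSO 0.64% (vol/vol). Dead embryos not scored for malformation.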

A short description of experiment [13]: Tanguay_ZF_120hpf_PE_legacy: (Legacy) Oregon State University Tanguay Lab 120 Hour Post-fertilization zebrafish Assay for Pericardial Edema (AID 2283640).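 On AC50: potency for increased incidence of pericardial edema versus DMSO baseline.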 The gist of the method: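 Embryos from wild-type 5D adults were staged, then dosed in 0.64% DMSO. They were kept sealed in the dark at 28C until 120 hpf. Pericardial edema was then recorded as present or absent.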

The nature of experiment [14]: Tanguay_ZF_120hpf_SOMI_legacy: (Legacy) Oregon State University Tanguay Lab 120 Hour Post-fertilization zebrafish Assay for Somite Malformation (AID 2283647). A digest of the protocol: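 Read-out: presence or absence of somite malformation in 120 hpf larvae, gain-of-signal relative to DMSO baseline. Embryos lacked chorion (pronase, 4 hpf) and were exposed statically from 6 hpf at 28C; dead larvae not scored.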

Experiment [15] is described as follows: Tanguay_ZF_120hpf_PFIN_legacy: (Legacy) Oregon State University Tanguay Lab 120 Hour Post-fertilization zebrafish Assay for Pectoral Fin Malformation (AID 2283648).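 Further: each larva judged yes or no for fin defect by brightfield with dead larvae skipped.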 A digest of the protocol:
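Scoring of pectoral fin malformation was binary, made at 120 hpf on larvae exposed statically from 6 hpf after enzymatic chorion removal. Activity was fitted upward relative to DMSO controls at 0.64% (vol/vol).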

Experiment [16] is described as follows: Tanguay_ZF_120hpf_PIG_legacy: (Legacy) Oregon State University Tanguay Lab 120 Hour Post-fertilization zebrafish Assay for Pigmentation Malformation (AID 2283650). The gist of the method:
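Endpoint is incidence of abnormal pigmentation at 120 hpf in dechorionated 5D zebrafish exposed singly from 6 hpf at 28C, DMSO vehicle at 0.64%. Embryos dying by 24 or 120 hpf are excluded from scoring.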

The nature of experiment [17]: Tanguay_ZF_120hpf_CIRC_legacy: (Legacy) Oregon State University Tanguay Lab 120 Hour Post-fertilization zebrafish Assay for Circulatory Malformation (AID 2283651). A digest of the protocol:
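Static exposure, 6–120 hpf, 28C, sealed and dark; one dechorionated 5D embryo/well; DMSO 0.64% v/v final. Binary circulation endpoint by brightfield; dead embryos not scored.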

A short description of experiment [18]: Tanguay_ZF_120hpf_BRAI_legacy: (Legacy) Oregon State University Tanguay Lab 120 Hour Post-fertilization zebrafish Assay for Brain Malformation (AID 2283641). The gist of the method: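 Wild-type 5D larvae, static waterborne exposure to 120 hpf, 28C, 0.64% v/v DMSO. Brightfield scoring of brain defects, binary; dead embryos excluded. Positive ctrl 5uM trimethyltin chloride.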

The nature of experiment [19]: Tanguay_ZF_120hpf_CFIN_legacy: (Legacy) Oregon State University Tanguay Lab 120 Hour Post-fertilization zebrafish Assay for Caudal Fin Malformation (AID 2283649). A digest of the protocol:
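Binary presence or absence of caudal fin malformation at 120 hpf, read by brightfield microscopy, with DMSO as baseline. Larvae came from 5D wild-type embryos exposed statically from 6 hpf at 28C after pronase dechorionation.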

Experiment [20] can be described thus: Tanguay_ZF_120hpf_MORT_legacy: (Legacy) Oregon State University Tanguay Lab 120 Hour Post-fertilization zebrafish Assay for Mortality (AID 2283633). A digest of the protocol:
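5D WT zebrafish, chorion removed 4 hpf; 1 embryo/well from 6 hpf; static exposure to 120 hpf, 28C, dark, sealed. Final DMSO 0.64%. Readout: binary mortality, brightfield, 24 + 120 hpf; DMSO as negative control.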

Sequence of Cellular tumor antigen p53 (Homo sapiens) (P04637 whole entry, looked up): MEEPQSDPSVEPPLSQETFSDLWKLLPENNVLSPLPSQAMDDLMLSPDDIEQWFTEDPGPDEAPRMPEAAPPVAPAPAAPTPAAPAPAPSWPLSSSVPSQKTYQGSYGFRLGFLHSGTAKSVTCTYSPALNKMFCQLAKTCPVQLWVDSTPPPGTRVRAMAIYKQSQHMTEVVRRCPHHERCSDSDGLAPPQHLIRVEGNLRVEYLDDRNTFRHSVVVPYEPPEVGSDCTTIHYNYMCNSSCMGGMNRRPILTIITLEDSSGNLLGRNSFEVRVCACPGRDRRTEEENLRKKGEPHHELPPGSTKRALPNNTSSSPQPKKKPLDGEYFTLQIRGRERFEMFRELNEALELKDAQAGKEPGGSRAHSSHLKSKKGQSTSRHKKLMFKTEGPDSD

As for `COS(=O)(=O)OC`, the compound was called inactive in experiment [1], in experiment [2], in [3], in experiment [4], in [5] and in experiment [6]. The outcome in experiment [7], in [8], in experiment [9], in [10], in experiment [11] and in experiment [12] was inactive. In addition, the result in [13], in experiment [14], in experiment [15], in [16] and in experiment [17] was inactive.
`O=S(=O)(O)C(F)(F)C(F)(F)C(F)(F)C(F)(F)C(F)(F)C(F)(F)F`: the result in [1], in experiment [2], in experiment [3], in experiment [4], in experiment [7] and in [8] was inactive. In addition, the outcome in experiment [9], in experiment [10], in experiment [11], in experiment [12], in experiment [15] and in [16] was inactive. In [17], the outcome was inactive. In addition, the AC50 in [18] is 14.9 µM (active).
On to `CC(C)C(=O)OCC(C)(C)C(OC(=O)C(C)C)C(C)C` (configuration not stated), for which the AC50 in experiment [1] is 46.4 µM (active); in [11], 41.6 µM (active); in [13], 28.8 µM (active). The result in [2], in [3], in experiment [5], in [6], in experiment [7] and in experiment [8] was inactive. Moreover, the compound was classed as inactive in experiment [9], in experiment [10], in [12], in experiment [18], in experiment [14] and in [19]. The outcome in [16] and in [17] was inactive.
For `C[C@]12CCC(=O)C=C1CC[C@@H]1[C@@H]2CC[C@@]2(C)[C@H]1CC[C@]2(C)O`, the compound was called inactive in experiment [1], in experiment [2], in [3], in experiment [5], in experiment [6] and in [7]. Also, the call in [11], in experiment [12], in [18], in experiment [19], in experiment [16] and in experiment [17] was inactive. Also, the AC50 in [6] was 48.6 µM (active).
Take `CN(C)c1nc(=O)n(C2CCCCC2)c(=O)n1C`: the compound was called inactive in [20], in experiment [7], in [8], in experiment [9], in experiment [10] and in experiment [12]. The compound was called inactive in experiment [13], in experiment [18], in experiment [19] and in [17].
Turning to `CCCCCCCCOC(=O)c1ccccc1C(=O)OCCCCCCCC`, the call in [1], in experiment [2], in experiment [4], in experiment [5], in [6] and in experiment [7] was inactive. Moreover, the call in [8], in [9], in experiment [10], in experiment [11], in [12] and in [13] was inactive. The compound was called inactive in experiment [18], in [14], in experiment [15], in [19], in [16] and in [17].
With `c1ccc(-c2ccccc2)cc1`, the compound was called inactive in [1], in experiment [2], in experiment [4], in experiment [5], in experiment [6] and in experiment [7]. Also, the compound was classed as inactive in experiment [8], in experiment [9], in [11], in experiment [12], in [13] and in experiment [15]. For the same compound, in experiment [16], the result was inactive.
As to `O=NN(c1ccccc1)c1ccccc1`, the result in [2], in experiment [3], in [5], in experiment [6], in experiment [7] and in experiment [8] was inactive. Besides, the call in experiment [9], in experiment [10], in experiment [11], in experiment [12], in [13] and in [18] was inactive. Besides, the compound was classed as inactive in experiment [15], in [16] and in experiment [17].
